Measured values as given in the supplement of paper PMC10681739.

The sequences below were run against T1, ETS1 (UniProt P14921) (assay: ETS1 binding intensity (PBM fluorescence) in presence of RUNX1, normalised to ETS1-only experiment (arbitrary fluorescence units); higher = stronger binding). Details: ETS1 concentration 1 nM; RUNX1 concentration 25 nM.
T1 sequence: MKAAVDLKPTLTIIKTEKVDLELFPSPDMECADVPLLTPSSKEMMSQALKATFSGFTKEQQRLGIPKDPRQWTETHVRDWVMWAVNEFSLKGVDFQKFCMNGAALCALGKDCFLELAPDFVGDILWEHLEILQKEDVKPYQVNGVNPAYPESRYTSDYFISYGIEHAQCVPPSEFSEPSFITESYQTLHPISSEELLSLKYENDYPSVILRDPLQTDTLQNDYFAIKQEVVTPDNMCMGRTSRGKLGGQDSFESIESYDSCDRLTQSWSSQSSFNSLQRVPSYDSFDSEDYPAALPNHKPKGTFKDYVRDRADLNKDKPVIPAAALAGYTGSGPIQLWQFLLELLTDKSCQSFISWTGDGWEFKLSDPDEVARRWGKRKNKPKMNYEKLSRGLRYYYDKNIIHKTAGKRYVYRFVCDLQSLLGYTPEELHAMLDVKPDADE
Method: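 Cooperative genomic-context PBM: 36-bp genomic probes with neighbouring ETS1 and RUNX1 sites, double-stranded on Agilent 4x180k arrays. Full-length recombinant human ETS1 (1 nM) was incubated alone or with RUNX1 (25 nM) and detected with anti-ETS1 antibody plus Alexa488 secondary. Value is the median fluorescence intensity over 4 replicate spots; the ETS1+RUNX1 data were normalised to the ETS1-only data using probes without RUNX1 sites. The 36-bp variable region sits on the array probe with constant linker/primer flanks that are not printed.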

Sequence	ETS1 binding intensity
GTCGTGTTTGGCTTCCTGTGGGCACGCCTGCGTAGC	516
CGAGATCCTGGCCACGGATGCGGTGGCCGCGCCTCT	660
TGGTTAGGGAGAGGGGGATGTGGTTAGGGTGAGGGA	3960
TACTAGTTTGGGGCATCCTGTGGTATAGGGGAAGCA	4560
GAGCGCAGGACGGAAGCTCGGTGCGGGTGCGGCCTC	938
GGGCTTCAGCGGATGAACAAGGTTACCACGGGGAGT	504
CCCTACCTCTCCTTCCTGCCACAAGGGAAAGTCACT	481
CCTGACTCTGGGTTTCCTCCCAGCCACAGACACCTG	412
CCTGGTCCGGAAGCGCTGTCCCCGCCTCCCGCATAG	2430
GTGTGGAAGGAGGAAGCGAGAATGTGGTTACTTAGG	1890
CGAAAGTGACCGGAAGTAACCGCCGGGCCAAGATGG	18200
GAGACAGGAAATGTAGACTTGAGTCCTGTGGTAAAC	6740
CAAGAGGAACCGGAACTTTGGAAACCACATTCTTAT	4800
GGGCCCACATCCGGCGCGCGCAACCGCAGCCTACTG	6540
AAAGGGAAGTTGGCGGGAGTTCAAAACCACCGGGGC	494
CACCTGCAGTGAAGAGGATGTGGGCAAAGATTATGC	2180
AGCGCCGGAAGTGTGTCTGCGTAAAACTGCGGCTCG	3720
CCGCCACCGGAAGCGCCCTCCTAATCCCCGCAGCGC	6170
CAAGAGCCGGAAGTCCCTTGTGCCGCAGTCCTTCCC	6680
CCAACACAGGAAATAATTTGAAACCACAATCAGAAA	4460

Sequence	ETS1 binding intensity
TGGCTGTGTCCCGGAAGTGGTCATAAGCTGGGTCCC	9830
GTCAGGGGAACAGGATGTGGGTGGGAGCCAGCCCCA	5560
CCTGGGGGGCCGGAAGCCCCGCTGCGGCCCCAGCCC	2480
CCGCCCTCCACCGAGTTCCGGCCACAGAGCGGGCCC	547
CTCCCACGCTCCCCTTCCGGCCCCGCAGCGCTGTGA	746
ACAGGAAACTAAAATAAGAACAGAAAACCAAGACAG	852
TAAATACCTCACAGGAAATTTGAGGTTGGATGAGAT	2320
CTCTGCCCGCTTCCGCTGGCGGTACCTCAGAGCCGC	920
CTGCACAAGGAAGCGCCTGTGTTGCTGTGGGCGGAG	402
AGCGGCTCCTTCCGGCGGCGCGGGTTCCCTTCCCTC	581
CCACGTCCACAAAGGAAACCGCGGCCTGCCCGGGGA	1390
CAGAAAAGGCAGGAAGTGGTACAAACCACAAAAGGC	49600
CGAGGGAGCCGGAAAGATGGTGGTTACCAGATCTGC	992
CCCCGTTACGCCCATCCGGCTCCCGCATAGGGCGTC	402
AGGAGTGACGAGGCGGACGTGCGGGGGCGGGGGTGT	458
GAGATAGTCTGGAGGGGAAGTGGTTATAAGTGATAA	1290
GTGAGTCACTTCCTGACCATGTGGGTTTTTGGTACG	937
AAGTTCTTCCGGGTCTGCAGTCTGTGGTGTGTTTGC	422
GCGGGCAGGATCTTCCTGTGGTTTGCCTTGCCCACT	653
TTCAGGAAATGCAAACGGCTGCAGAGACCGCAGAGG	2490
